# Laboratory results taken from PubChem BioAssay (NCI).
# About 83,000 compounds went through this panel and 20% of them were active in at least one assay; those are over-represented in the sample as a whole.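 Step 1: grow cells in 96-well plates. Step 2: add test compound at a single concentration. Step 3: incubate 48 h. Step 4: record percent growth.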 A number with no mark means an inactive call. Activity calls are given as the source filed them. How the source made its calls: active means growth percent below 10; inactive means the rest.
# Tests used:
# Assay in all cases: NCI-60 one-dose screen, 48 h (100 = growth as untreated, 0 = no growth, -100 = all killed)
# Settings in all cases: 10 µM
# [1] = system: SR leukemia
# [2] = system: RPMI-8226 leukemia
# [3] = system: OVCAR-8 ovarian
# [4] = system: OVCAR-5 ovarian
# [5] = system: OVCAR-4 ovarian
# [6] = system: SK-OV-3 ovarian
# [7] = system: IGROV1 ovarian
# [8] = system: OVCAR-3 ovarian
# [9] = system: HS 578T breast
# [10] = system: NCI/ADR-RES ovarian
# [11] = system: T-47D breast
# [12] = system: BT-549 breast
# [13] = system: MDA-MB-435 melanoma
# [14] = system: MCF7 breast
# [15] = system: HCT-116 colon
# [16] = system: HCC-2998 colon
# [17] = system: KM12 colon
# [18] = system: MDA-MB-468 breast
# [19] = system: SW-620 colon
Structure (SMILES),growth [1],growth [2],growth [3],growth [4],growth [5],growth [6],growth [7],growth [8],growth [9],growth [10],growth [11],growth [12],growth [13],growth [14],growth [15],growth [16],growth [17],growth [18],growth [19]
Cc1ccc2nc3c(nc2c1)c1cc(I)ccc1n3CCN(C)C,10.8%,22%,23.6%,31.9%,27.2%,39%,13.9%,40.8%,23.9%,12.5%,44.8%,60.2%,13.7%,-4.43% (active),9.81% (active),-15.6% (active),21.1%,5.08% (active),
COc1ccc(NC(=O)Nc2ccc(OCC(=O)N=Nc3c(O)[nH]c4ccc([N+](=O)[O-])cc34)cc2)cc1,92.4%,110%,37.1%,124%,59.8%,93.9%,92.6%,24.6%,39%,91.1%,32.6%,27.5%,106%,,85.6%,66.6%,18%,30.2%,98.3%
Cc1ccc(C(=O)NNC(=O)CSc2nc3ccccc3c(=O)[nH]2)cc1,73%,105%,97.8%,104%,104%,116%,102%,103%,97.5%,101%,95.8%,94.2%,101%,,107%,105%,107%,84.6%,103%
O=C(CSc1nnc(-c2c[nH]c3ccccc23)n1-c1ccccc1)Nc1ccc(C(=O)/C=C/c2ccc(Cl)cc2)cc1,70.8%,4.94% (active),85.5%,98.2%,74.8%,80.7%,74.7%,69.6%,73.2%,92.9%,40.3%,93.5%,64.1%,,-37.3% (active),78%,64.5%,65.9%,90.4%
CN(C)c1nc(NCCNS(=O)(=O)c2ccc(C(=O)/C=C/c3ccccc3)cc2)nc(Nc2ccc(F)cc2)n1,-4.76% (active),18.2%,41.9%,38.2%,25.2%,,8.78% (active),-42.2% (active),72.9%,15.7%,25.6%,24.9%,4.21% (active),-82.8% (active),-53% (active),-75.7% (active),-78.4% (active),1.47% (active),-4.39% (active)
Cn1cc(-c2cc(N)n3nc(-c4c[nH]c5ccc(Br)cc45)cc3n2)c2cc(Br)cnc21,-15.6% (active),-6.39% (active),-41.6% (active),,-41.1% (active),-55.9% (active),-21.6% (active),-90.4% (active),-29% (active),-60% (active),-74.7% (active),-75.4% (active),-46.3% (active),-79.5% (active),-69.6% (active),-98.1% (active),-73.1% (active),-98.3% (active),-71.2% (active)
Cc1cc(C)nc(NS(=O)(=O)c2ccc(N/C(N)=N/c3nccc(-c4cccs4)n3)cc2)n1,92.3%,87%,101%,107%,93.6%,,,107%,77.7%,101%,78.8%,111%,106%,67.6%,96.4%,127%,96.9%,106%,102%
COc1cc2c(cc1OC)/C(=C\c1sc(Nc3ccc(O)cc3)nc1O)C(C(=O)O)=N2,17%,16.1%,22.8%,,54%,,34.3%,3.64% (active),31%,85.4%,46.7%,57.2%,-77.3% (active),12.3%,21.4%,36.7%,20.9%,,26.8%
C=C1CCC2C3(C)COC(c4ccccc4F)OC3CCC2(C)C1C/C=C1/C(=O)OCC1O (stereo not given),11.6%,13.4%,-54.3% (active),,22.2%,26.3%,-45.8% (active),-79.1% (active),-0.635% (active),-23% (active),-50.4% (active),-82.1% (active),4.59% (active),-26.5% (active),-67.8% (active),-73.5% (active),-82.3% (active),,
CN1C(=O)/C(=C/c2nccs2)SC1=S,52.3%,97.2%,91.5%,95.6%,84.1%,,63.8%,114%,86.5%,93.5%,45.9%,90.2%,83.9%,38.2%,85.2%,113%,90.2%,65.3%,92.5%
CN1C(=O)N(C)C2SC(N/N=C/c3cccs3)=NC21 (stereo not given),13.4%,51.9%,34.4%,42.5%,57.9%,,36.7%,-54% (active),25.3%,-15.2% (active),21.7%,21.4%,-37.6% (active),,28.2%,54.2%,16.1%,-22.8% (active),15.4%
O=C(CNc1nc(-c2ccccc2)cs1)Nc1ccc([N+](=O)[O-])cc1,10.8%,11.7%,17.7%,,18%,53.9%,16.6%,13.1%,21.8%,-20.4% (active),2.53% (active),12.3%,40.6%,1.69% (active),11.7%,-97.8% (active),36.7%,-88.2% (active),7.63% (active)
